# According to paper PMC5540273 (PLoS ONE, 2017):
# Values joined by “and” are separate entries in the source; they are usually repeats but may differ in a detail not shown here. Equal values may be shown once. Read-outs that look alike come from different tables or passages of the source.
# Columns and labels:
# CDK2 = details: concentration: 1 μM, replicates: in singlicate; n = 1
# CDK3 = details: concentration: 1 μM, replicates: in singlicate, n = 1
# CDK4-cyclinD1 = details: concentration: 1 μM, replicates: in singlicate; n = 1
# CDK4-cyclinD3 = details: concentration: 1 μM, replicates: in singlicate; n = 1
# CDK4 = details: concentration: 1 μM, replicates: in singlicate, n = 1
# CDK5 = details: concentration: 1 μM, replicates: in singlicate; n = 1
# CDK7 = details: concentration: 1 μM, replicates: in singlicate, n = 1
# CDK8 = details: concentration: 1 μM, replicates: in singlicate, n = 1
# CDK9 = details: concentration: 1 μM, replicates: in singlicate; n = 1
# CDKL1 = details: concentration: 1 μM, replicates: in singlicate, n = 1
# CDKL2 = details: concentration: 1 μM, replicates: in singlicate, n = 1
# CDKL3 = details: concentration: 1 μM, replicates: in singlicate, n = 1
# CDKL5 = details: concentration: 1 μM, replicates: in singlicate, n = 1
# CHEK1 = details: concentration: 1 μM, replicates: in singlicate, n = 1
# CHEK2 = details: concentration: 1 μM, replicates: in singlicate; n = 1
# CIT = details: concentration: 1 μM, replicates: in singlicate, n = 1
# CLK1 = details: concentration: 1 μM, replicates: in singlicate, n = 1
# CLK2 = details: concentration: 1 μM, replicates: in singlicate, n = 1
# CLK3 = details: concentration: 1 μM, replicates: in singlicate, n = 1
# CLK4 = details: concentration: 1 μM, replicates: in singlicate, n = 1
# 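Also: KINOMEscan kinase panel screen.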
smiles,measurement,setting,value
Nc1n[nH]c2nnc(-c3ccccc3)cc12 [SB-517389],%Inh,CDK2,0%
same,%Inh,CDK3,20%
same,%Inh,CDK4-cyclinD1,0%
same,%Inh,CDK4-cyclinD3,22%
same,%Inh,CDK4,0%
same,%Inh,CDK5,0%
same,%Inh,CDK7,0%
same,%Inh,CDK8,0%
same,%Inh,CDK9,21%
same,%Inh,CDKL1,0%
same,%Inh,CDKL2,18%
same,%Inh,CDKL3,69%
same,%Inh,CDKL5,0%
same,%Inh,CHEK1,10%
same,%Inh,CHEK2,0%
same,%Inh,CIT,29%
same,%Inh,CLK1,43%
same,%Inh,CLK2,32%
same,%Inh,CLK3,19%
same,%Inh,CLK4,19%
COc1ccc(Nc2nccc(N3CCC(NC(=O)c4cccc(NC(C)=O)c4)C3)n2)cc1 (stereo not drawn) [GSK1379732],%Inh,CDK2,0%
same,%Inh,CDK3,0%
same,%Inh,CDK4-cyclinD1,20%
same,%Inh,CDK4-cyclinD3,0%
same,%Inh,CDK4,0%
same,%Inh,CDK5,0%
same,%Inh,CDK7,3%
same,%Inh,CDK8,56%
same,%Inh,CDK9,0%
same,%Inh,CDKL1,9%
same,%Inh,CDKL2,18%
same,%Inh,CDKL3,0%
same,%Inh,CDKL5,0%
same,%Inh,CHEK1,0%
same,%Inh,CHEK2,41%
same,%Inh,CIT,43%
same,%Inh,CLK1,21%
same,%Inh,CLK2,0%
same,%Inh,CLK3,0%
same,%Inh,CLK4,12%
CCC(CC)(CC)n1cnc2c(N)ncnc21 [SKF-97620],%Inh,CDK2,0%
same,%Inh,CDK3,3%
same,%Inh,CDK4-cyclinD1,0%
same,%Inh,CDK4-cyclinD3,0%
same,%Inh,CDK4,28%
same,%Inh,CDK5,5%
same,%Inh,CDK7,22%
same,%Inh,CDK8,30%
same,%Inh,CDK9,0%
same,%Inh,CDKL1,13%
same,%Inh,CDKL2,0%
same,%Inh,CDKL3,0%
same,%Inh,CDKL5,23%
same,%Inh,CHEK1,0%
same,%Inh,CHEK2,0%
same,%Inh,CIT,13%
same,%Inh,CLK1,0%
same,%Inh,CLK2,0%
same,%Inh,CLK3,6%
same,%Inh,CLK4,16%
Cn1ccc2ncnc(Oc3ccc(NC(=O)Nc4cccnc4)c(Cl)c3)c21,%Inh,CDK2,0%
same,%Inh,CDK3,0%
same,%Inh,CDK4-cyclinD1,0%
same,%Inh,CDK4-cyclinD3,0%
same,%Inh,CDK4,0%
same,%Inh,CDK5,4%
same,%Inh,CDK7,7%
same,%Inh,CDK8,0%
same,%Inh,CDK9,2%
same,%Inh,CDKL1,8%
same,%Inh,CDKL2,3%
same,%Inh,CDKL3,13%
same,%Inh,CDKL5,14%
same,%Inh,CHEK1,0%
same,%Inh,CHEK2,9%
same,%Inh,CIT,5%
same,%Inh,CLK1,0%
same,%Inh,CLK2,5%
same,%Inh,CLK3,4%
same,%Inh,CLK4,32%
Oc1ccc2ncnc(Nc3ccc(OCc4ccccc4)cc3)c2c1 [GI262866],%Inh,CDK2,0%
same,%Inh,CDK3,22%
same,%Inh,CDK4-cyclinD1,0%
same,%Inh,CDK4-cyclinD3,0%
same,%Inh,CDK4,16%
same,%Inh,CDK5,0%
same,%Inh,CDK7,0%
same,%Inh,CDK8,21%
same,%Inh,CDK9,0%
same,%Inh,CDKL1,0%
same,%Inh,CDKL2,0%
same,%Inh,CDKL3,0%
same,%Inh,CDKL5,7%
same,%Inh,CHEK1,8%
same,%Inh,CHEK2,23%
same,%Inh,CIT,0%
same,%Inh,CLK1,37%
same,%Inh,CLK2,0%
same,%Inh,CLK3,21%
same,%Inh,CLK4,19%
COc1cc2c(Nc3cccc(NC(=O)c4ccccc4)c3)ncnc2cc1OCCCN1CCOCC1 [GSK223810],%Inh,CDK2,0%
same,%Inh,CDK3,5%
same,%Inh,CDK4-cyclinD1,0%
same,%Inh,CDK4-cyclinD3,0%
same,%Inh,CDK4,0%
same,%Inh,CDK5,0%
same,%Inh,CDK7,0%
same,%Inh,CDK8,14%
same,%Inh,CDK9,0%
same,%Inh,CDKL1,0%
same,%Inh,CDKL2,3%
same,%Inh,CDKL3,0%
same,%Inh,CDKL5,0%
same,%Inh,CHEK1,0%
same,%Inh,CHEK2,0%
same,%Inh,CIT,29%
same,%Inh,CLK1,10%
same,%Inh,CLK2,10%
same,%Inh,CLK3,0%
same,%Inh,CLK4,16%
COc1ccc(-c2nc3n(c2-c2ccncc2)CCC3)cc1 [SKF-104493],%Inh,CDK2,0%
same,%Inh,CDK3; 1 µM,0% and 4%
same,%Inh,CDK4-cyclinD1,0%
same,%Inh,CDK4-cyclinD3,0%
same,%Inh,CDK4; 1 µM,44% and 0%
same,%Inh,CDK5,0%
same,%Inh,CDK7; 1 µM,15% and 6%
same,%Inh,CDK8; 1 µM,5% and 9%
same,%Inh,CDK9,0%
same,%Inh,CDKL1; 1 µM,11% and 6%
same,%Inh,CDKL2; 1 µM,0% and 1%
same,%Inh,CDKL3; 1 µM,1% and 0%
same,%Inh,CDKL5; 1 µM,2% and 0%
same,%Inh,CHEK1; 1 µM,0% and 13%
same,%Inh,CHEK2,0%
same,%Inh,CIT; 1 µM,16% and 15%
same,%Inh,CLK1; 1 µM,16% and 11%
same,%Inh,CLK2; 1 µM,0% and 6%
same,%Inh,CLK3; 1 µM,5% and 1%
same,%Inh,CLK4; 1 µM,10% and 0%
Cc1ccc(O)cc1Nc1cc(C(F)(F)F)nc2ccc(-c3ccncc3)cc12 [GW630823],%Inh,CDK2,5%
same,%Inh,CDK3,0%
same,%Inh,CDK4-cyclinD1,0%
same,%Inh,CDK4-cyclinD3,0%
same,%Inh,CDK4,0%
same,%Inh,CDK5,0%
same,%Inh,CDK7,0%
same,%Inh,CDK8,0%
same,%Inh,CDK9,5%
same,%Inh,CDKL1,20%
same,%Inh,CDKL2,0%
same,%Inh,CDKL3,0%
same,%Inh,CDKL5,0%
same,%Inh,CHEK1,34%
same,%Inh,CHEK2,0%
same,%Inh,CIT,0%
same,%Inh,CLK1,40%
same,%Inh,CLK2,16%
same,%Inh,CLK3,0%
same,%Inh,CLK4,20%
c1ccc(-c2ccc3c(-c4ccnc(Nc5ccc6c(c5)OCCO6)n4)cnn3n2)cc1 [GW818941],%Inh,CDK2,0%
same,%Inh,CDK3,3%
same,%Inh,CDK4-cyclinD1,0%
same,%Inh,CDK4-cyclinD3,0%
same,%Inh,CDK4,34%
same,%Inh,CDK5,0%
same,%Inh,CDK7,0%
same,%Inh,CDK8,11%
same,%Inh,CDK9,0%
same,%Inh,CDKL1,0%
same,%Inh,CDKL2,16%
same,%Inh,CDKL3,0%
same,%Inh,CDKL5,0%
same,%Inh,CHEK1,0%
same,%Inh,CHEK2,0%
same,%Inh,CIT,6%
same,%Inh,CLK1,52%
same,%Inh,CLK2,42%
same,%Inh,CLK3,0%
same,%Inh,CLK4,58%
C[C@H]1CC[C@@H](C(=O)Nc2ccccc2)CN1c1cc(-c2ccc3c(N)n[nH]c3c2)nc(N)n1 [GSK2283293],%Inh,CDK2,0%
same,%Inh,CDK3,0%
same,%Inh,CDK4-cyclinD1,0%
same,%Inh,CDK4-cyclinD3,0%
same,%Inh,CDK4,0%
same,%Inh,CDK5,0%
same,%Inh,CDK7,0%
same,%Inh,CDK8,14%
same,%Inh,CDK9,0%
same,%Inh,CDKL1,22%
same,%Inh,CDKL2,17%
same,%Inh,CDKL3,0%
same,%Inh,CDKL5,0%
same,%Inh,CHEK1,0%
same,%Inh,CHEK2,0%
same,%Inh,CIT,32%
same,%Inh,CLK1,18%
same,%Inh,CLK2,0%
same,%Inh,CLK3,0%
same,%Inh,CLK4,21%
NC(=O)c1sc(-n2cnc3ccccc32)cc1OCc1ccccc1F [GSK1024306],%Inh,CDK2,0%
same,%Inh,CDK3,0%
same,%Inh,CDK4-cyclinD1,0%
same,%Inh,CDK4-cyclinD3,0%
same,%Inh,CDK4,33%
same,%Inh,CDK5,0%
same,%Inh,CDK7,0%
same,%Inh,CDK8,37%
same,%Inh,CDK9,0%
same,%Inh,CDKL1,10%
same,%Inh,CDKL2,22%
same,%Inh,CDKL3,0%
same,%Inh,CDKL5,0%
same,%Inh,CHEK1,0%
same,%Inh,CHEK2,0%
same,%Inh,CIT,39%
same,%Inh,CLK1,37%
same,%Inh,CLK2,0%
same,%Inh,CLK3,0%
same,%Inh,CLK4,42%
Cl.c1ccc(Cn2ncc3cc(Nc4ncnc5ccccc45)ccc32)cc1 [GW273749],%Inh,CDK2,7%
same,%Inh,CDK3,0%
same,%Inh,CDK4-cyclinD1,0%
same,%Inh,CDK4-cyclinD3,11%
same,%Inh,CDK4,15%
same,%Inh,CDK5,0%
same,%Inh,CDK7,1%
same,%Inh,CDK8,0%
same,%Inh,CDK9,0%
same,%Inh,CDKL1,0%
same,%Inh,CDKL2,8%
same,%Inh,CDKL3,0%
same,%Inh,CDKL5,3%
same,%Inh,CHEK1,0%
same,%Inh,CHEK2,30%
same,%Inh,CIT,26%
same,%Inh,CLK1,42%
same,%Inh,CLK2,6%
same,%Inh,CLK3,0%
same,%Inh,CLK4,4%
CCn1c(-c2ccncc2)nc2cnccc21 [SB-735216],%Inh,CDK2,5%
same,%Inh,CDK3,1%
same,%Inh,CDK4-cyclinD1,0%
same,%Inh,CDK4-cyclinD3,0%
same,%Inh,CDK4,45%
same,%Inh,CDK5,0%
same,%Inh,CDK7,6%
same,%Inh,CDK8,0%
same,%Inh,CDK9,0%
same,%Inh,CDKL1,12%
same,%Inh,CDKL2,0%
same,%Inh,CDKL3,25%
same,%Inh,CDKL5,4%
same,%Inh,CHEK1,0%
same,%Inh,CHEK2,0%
same,%Inh,CIT,0%
same,%Inh,CLK1,16%
same,%Inh,CLK2,0%
same,%Inh,CLK3,0%
same,%Inh,CLK4,16%
CC(=O)Nc1n[nH]c2ncc(-c3ccccc3)cc12 [SB-548492],%Inh,CDK2,8%
same,%Inh,CDK3,12%
same,%Inh,CDK4-cyclinD1,0%
same,%Inh,CDK4-cyclinD3,1%
same,%Inh,CDK4,25%
same,%Inh,CDK5,11%
same,%Inh,CDK7,17%
same,%Inh,CDK8,0%
same,%Inh,CDK9,0%
same,%Inh,CDKL1,30%
same,%Inh,CDKL2,6%
same,%Inh,CDKL3,0%
same,%Inh,CDKL5,0%
same,%Inh,CHEK1,0%
same,%Inh,CHEK2,1%
same,%Inh,CIT,4%
same,%Inh,CLK1,41%
same,%Inh,CLK2,19%
same,%Inh,CLK3,32%
same,%Inh,CLK4,27%
Cl.c1ccc(Cn2ccc3cc(Nc4ncnc5ccccc45)ccc32)cc1 [GW275568],%Inh,CDK2,1%
same,%Inh,CDK3,16%
same,%Inh,CDK4-cyclinD1,0%
same,%Inh,CDK4-cyclinD3,16%
same,%Inh,CDK4,31%
same,%Inh,CDK5,0%
same,%Inh,CDK7,13%
same,%Inh,CDK8,5%
same,%Inh,CDK9,27%
same,%Inh,CDKL1,18%
same,%Inh,CDKL2,4%
same,%Inh,CDKL3,8%
same,%Inh,CDKL5,0%
same,%Inh,CHEK1,2%
same,%Inh,CHEK2,27%
same,%Inh,CIT,5%
same,%Inh,CLK1,26%
same,%Inh,CLK2,10%
same,%Inh,CLK3,59%
same,%Inh,CLK4,0%
